In PubChem BioAssay AID2108 (National Center for Advancing Translational Sciences (NCATS), 2009):
Inconclusive results are not listed. Calls of active or inactive are those of the source. The call rests on the fitted dose curve; in most records, active means well fitted curve in the direction sought with a large enough effect; inconclusive means small, poorly fitted or top-dose-only effect, or effect the other way, or another doubt; inactive means no such curve, though single readings can be large or run the other way.

target: Alpha-galactosidase A (Homo sapiens) (UniProt P06280); test: Confirmation of Inhibitors of Human alpha-Galactosidase Using Spleen Homogenate; conditions: alpha-galactosidase enzyme activity; series mostly up to 56.2 µM
Sequence (P06280 32-429 limits assumed): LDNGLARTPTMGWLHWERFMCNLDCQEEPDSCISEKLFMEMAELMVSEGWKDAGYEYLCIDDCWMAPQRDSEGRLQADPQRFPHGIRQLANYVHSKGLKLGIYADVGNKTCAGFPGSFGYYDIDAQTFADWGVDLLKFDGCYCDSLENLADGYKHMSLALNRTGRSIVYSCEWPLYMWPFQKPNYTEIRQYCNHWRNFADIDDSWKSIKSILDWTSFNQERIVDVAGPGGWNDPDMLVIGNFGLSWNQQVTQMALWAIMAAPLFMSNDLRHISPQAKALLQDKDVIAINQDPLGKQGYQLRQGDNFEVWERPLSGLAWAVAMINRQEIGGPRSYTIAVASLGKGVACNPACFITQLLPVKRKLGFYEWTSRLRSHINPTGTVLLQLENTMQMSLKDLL
Summary of the method: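 Human spleen homogenate (1 ug) with 1 mM 4-methylumbelliferyl-alpha-D-galactopyranoside in citrate-phosphate pH 5.0, 0.01% Tween-20, 37C 40 min; compounds 0.5 nM–58 uM final. Stopped at pH 10, fluorescence Ex 365/Em 440; AC50 from Hill fits.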

Row | SMILES | outcome
1 | Cc1ccc(-c2cc(C(=O)N3CCN(S(=O)(=O)c4ccc(Br)s4)CC3)[nH]n2)c(C)c1 | inactive
2 | O=C(CSc1nc(C2CC2)nc2ccccc12)Nc1cccc(O)c1 | inactive
3 | CC(C)Cn1c(SCC(=O)N2CCN(S(=O)(=O)c3ccccc3)CC2)nc2ccccc21 | inactive
4 | O=c1[nH]c(CN2CCN(c3ccccc3O)CC2)nc2ccccc12 | inactive
5 | COc1cc(CNc2ccc(N3CCOCC3)cc2)cc(Br)c1OC | inactive
6 | Cc1ccc(S(=O)(=O)NN2C(=O)/C(=C\c3ccc(Cl)cc3)SC2=S)cc1 | inactive
7 | O=C(NC1=NCCS1)C1Cc2ccccc2CN1C(=O)c1ccccc1 (stereo unspecified) | inactive
8 | COC(=O)c1ccc(C(=O)OC)c(NC(=S)N2CCOCC2)c1 | inactive
9 | COc1cc(C2c3cc4c(cc3C(OC3OC5COC(C)O[C@@H]5C(O)C3O)C3COC(=O)C23)OCO4)cc(OC)c1O (stereo partly specified) | inactive
10 | COc1ccc(C(=O)N2CCN(c3ccc([N+](=O)[O-])c(NCCc4ccc(OC)c(OC)c4)c3)CC2)cc1 | inactive
11 | NC(=O)NN=C1c2cc(S(=O)(=O)N3CCOCC3)ccc2-c2ccc(S(=O)(=O)N3CCOCC3)cc21 | inactive
12 | CCCCn1c(CN2CCN(c3cccc(Cl)c3)CC2)nc2c1c(=O)n(C)c(=O)n2C | inactive
13 | COc1ccc(C2C(C(=O)c3ccco3)=C(O)C(=O)N2CC2CCCO2)c(OC)c1 (stereo unspecified) | inactive
14 | CCCN1CNc2c(c(=O)[nH]c(=S)n2CCc2ccc(OC)c(OC)c2)C1 | inactive
15 | CC(C)NCC(O)COc1cccc2[nH]ccc12 (stereo unspecified) | inactive
16 | COc1cc2cc(CN(Cc3nnnn3Cc3ccccc3)CC3CCCO3)c(=O)[nH]c2cc1OC (stereo unspecified) | inactive
17 | N#Cc1ccc(S(=O)(=O)N2CCOCC2)cc1 | inactive
18 | Cc1ccc(CNc2ccc(N3CCOCC3)cc2)cc1 | inactive

Row | SMILES | outcome
19 | CN(C)CC/C=C1/c2ccccc2Sc2c(O)cc(Cl)cc21 | inactive
20 | O=C(O)Cn1nnnc1SCC(=O)Nc1ccc(OC(F)(F)F)cc1 | inactive
21 | N#C/C(=C\c1cc(O)c(O)c(O)c1)C(N)=O | inactive
22 | Cc1ccc(S(=O)(=O)N2CCN(C(=O)CSc3nc4ccccc4c(=O)[nH]3)CC2)c(C)c1 | inactive
23 | N#Cc1c(-c2ccc(F)cc2)cc(-c2cccnc2)nc1N | inactive
24 | CN1CCN(S(=O)(=O)c2ccccc2)CC1 | inactive
25 | CCOC(=O)Nc1ccc2c(c1)N(C(=O)CN(CC)CC)c1ccccc1CC2 | inactive
26 | C=CCN1CCc2c(cc(O)c(O)c2Cl)C(c2ccccc2)C1 (stereo unspecified) | inactive
27 | CSc1ccccc1NC(=O)CN(C)CC(=O)NCc1ccccc1 | inactive
28 | O=c1oc2ccccc2cc1-c1csc(Cc2nc3c(s2)CCCC3)n1 | inactive
29 | O=C1c2ccccc2NC(c2cccnc2)N1c1ccccc1F (stereo unspecified) | inactive
30 | O=C(Cn1c(=O)n(Cc2ccccc2)c(=O)c2sc3ccccc3c21)Nc1ccccc1 | inactive
31 | Cc1oc2c(O)c(O)ccc2c(=O)c1-c1cnn(-c2ccccc2)c1 | inactive
32 | O=C1CC(c2ccccc2)Cc2nc(NCc3ccco3)ncc21 (stereo unspecified) | inactive
33 | OCC1NCC(O)C(O)C1O (stereo unspecified) | inactive
34 | Cc1ccc(N/N=C2\CCS(=O)(=O)c3sccc32)cc1 | inactive
35 | Cc1ccc(N2CC(C(=O)NCc3ccc(C)n3C)CC2=O)cc1 (stereo unspecified) | inactive
36 | CCOC(=O)N1CCN(c2cc(N(C)CCO)c([N+](=O)[O-])c3nonc23)CC1 | inactive
